Here are results for eight sequences from paper PMC8384837, “Expanding the binding specificity for RNA recognition by a PUF domain”.

Experiment in all cases: yeast three-hybrid, YBZ-1, SC-Leu-His + 0.5 mM 3-AT, 4 days
Conditions in all cases: tags: N-Gal4 AD-HA kept; label: inside an RPR1-promoter hybrid RNA with tandem MS2 sites; ssRNA

One assay deals with PUM1 PUF domain R3-GCD (Homo sapiens, UniProt Q14671 828-1176, C935G;R936C;Q939D). The procedure, abridged: (§1)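 The interaction score is the log change in variant frequency from input to selection. Scores were computed in log2 with a pseudocount of 1 for absent variants, using Illumina sequencing of PCR-amplified repeat regions. The input came from four days on SC-Leu and the selection from four days on SC-Leu-His + 0.5 mM 3-AT. The cells were strain YBZ-1 (LexA–MS2 coat fusion, HIS3 reporter) co-expressing Pumilio-1 PUF domain libraries and matching RNA elements from a centromeric plasmid.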
PUM1 PUF domain R3-GCD, sequence (Q14671 828-1176 C935G/R936C/Q939D): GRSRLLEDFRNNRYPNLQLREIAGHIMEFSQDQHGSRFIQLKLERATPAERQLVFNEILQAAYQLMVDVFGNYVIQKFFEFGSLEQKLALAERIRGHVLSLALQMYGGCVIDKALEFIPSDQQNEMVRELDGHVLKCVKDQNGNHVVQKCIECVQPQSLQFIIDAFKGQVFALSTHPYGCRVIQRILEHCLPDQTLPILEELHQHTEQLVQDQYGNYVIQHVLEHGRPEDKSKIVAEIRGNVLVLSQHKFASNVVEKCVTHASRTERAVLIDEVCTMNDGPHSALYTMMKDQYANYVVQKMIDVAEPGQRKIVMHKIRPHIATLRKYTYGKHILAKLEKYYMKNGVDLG

For the next assay, the target named is PUM1 PUF domain R3-VRE (Homo sapiens, UniProt Q14671 828-1176, C935V;Q939E). The procedure, abridged:
as §1

A further assay deals with PUM1 PUF domain R3-LWM (Homo sapiens, UniProt Q14671 828-1176, C935L;R936W;Q939M). The procedure, abridged:
as §1

The target of a further assay is PUM1 PUF domain R1-RWV (Homo sapiens, UniProt Q14671 828-1176, S863R;R864W;Q867V). The procedure, abridged: as §1
PUM1 PUF domain R1-RWV, sequence (Q14671 828-1176 S863R/R864W/Q867V): as the sequence (Q14671 828-1176 C935G/R936C/Q939D) above, with S36R, R37W, Q40V, G108C, C109R, D112Q counted along it
A further assay has as its target PUM1 PUF domain R1-KRV (Homo sapiens, UniProt Q14671 828-1176, S863K;Q867V). The procedure, abridged:
as §1

The next assay addresses PUM1 PUF domain R8-PWV (Homo sapiens, UniProt Q14671 828-1176, N1122P;Y1123W;Q1126V). In outline: as §1
The target of another assay is PUM1 PUF domain R4-TRA (Homo sapiens, UniProt Q14671 828-1176, N971T;H972R;Q975A). In outline: as §1
PUM1 PUF domain R4-TRA, sequence (Q14671 828-1176 N971T/H972R/Q975A): as the sequence (Q14671 828-1176 C935G/R936C/Q939D) above, with G108C, C109R, D112Q, N144T, H145R, Q148A counted along it
The next assay addresses PUM1 PUF domain R4-LHR (Homo sapiens, UniProt Q14671 828-1176, N971L;Q975R). The procedure, abridged: as §1
A further assay deals with PUM1 PUF domain R4-PWA (Homo sapiens, UniProt Q14671 828-1176, N971P;H972W;Q975A). In outline:
as §1

PUM1 PUF domain R8-PWV, sequence (Q14671 828-1176 N1122P/Y1123W/Q1126V): as the sequence (Q14671 828-1176 C935G/R936C/Q939D) above, with G108C, C109R, D112Q, N295P, Y296W, Q299V counted along it
PUM1 PUF domain R3-VRE, sequence (Q14671 828-1176 C935V/Q939E): as the sequence (Q14671 828-1176 C935G/R936C/Q939D) above, with G108V, C109R, D112E counted along it
PUM1 PUF domain R1-KRV, sequence (Q14671 828-1176 S863K/Q867V): as the sequence (Q14671 828-1176 C935G/R936C/Q939D) above, with S36K, Q40V, G108C, C109R, D112Q counted along it
PUM1 PUF domain R3-LWM, sequence (Q14671 828-1176 C935L/R936W/Q939M): as the sequence (Q14671 828-1176 C935G/R936C/Q939D) above, with G108L, C109W, D112M counted along it
PUM1 PUF domain R4-LHR, sequence (Q14671 828-1176 N971L/Q975R): as the sequence (Q14671 828-1176 C935G/R936C/Q939D) above, with G108C, C109R, D112Q, N144L, Q148R counted along it
PUM1 PUF domain R4-PWA, sequence (Q14671 828-1176 N971P/H972W/Q975A): as the sequence (Q14671 828-1176 C935G/R936C/Q939D) above, with G108C, C109R, D112Q, N144P, H145W, Q148A counted along it

Take “GGCUAGAACUAGUGGAUCCCCCGGCGCCCGGCGGCUCGAGCCCGGGUAAGUGUAAGUAGUCUGCAUGCCGCCGGGCGCCAUGCCUGCAGGUCGACUCUAGAAAACAUG”: the binding signal with PUM1 PUF domain R3-GCD is 3.94 log2 enrichment (interaction score); with PUM1 PUF domain R3-VRE it was 4.15 log2 enrichment (interaction score); with PUM1 PUF domain R3-LWM, 5.54 log2 enrichment (interaction score).
Take “GGCUAGAACUAGUGGAUCCCCCGGCGCCCGGCGGCUCGAGCCCGGGUAAGUGUAAAUUGUCUGCAUGCCGCCGGGCGCCAUGCCUGCAGGUCGACUCUAGAAAACAUG”: the binding signal with PUM1 PUF domain R1-RWV is 2.59 log2 enrichment (interaction score); with PUM1 PUF domain R1-KRV it was 6.82 log2 enrichment (interaction score).
The like results for “GGCUAGAACUAGUGGAUCCCCCGGCGCCCGGCGGCUCGAGCCCGGGUAAGUGUAAAUCGUCUGCAUGCCGCCGGGCGCCAUGCCUGCAGGUCGACUCUAGAAAACAUG” were, in that order, 3.55 log2 enrichment (interaction score) and 3.51 log2 enrichment (interaction score).
In the case of “GGCUAGAACUAGUGGAUCCCCCGGCGCCCGGCGGCUCGAGCCCGGGUAAGCGUAAAUAGUCUGCAUGCCGCCGGGCGCCAUGCCUGCAGGUCGACUCUAGAAAACAUG”, in the assay with PUM1 PUF domain R8-PWV, the binding signal is 2.69 log2 enrichment (interaction score).
For the sequence “GGCUAGAACUAGUGGAUCCCCCGGCGCCCGGCGGCUCGAGCCCGGGUAAGUGUAAAUAGUCUGCAUGCCGCCGGGCGCCAUGCCUGCAGGUCGACUCUAGAAAACAUG”, the binding signal in the assay with PUM1 PUF domain R8-PWV is 3.54 log2 enrichment (interaction score); in the assay with PUM1 PUF domain R3-VRE, 3.18 log2 enrichment (interaction score); in the assay with PUM1 PUF domain R4-TRA, 3.73 log2 enrichment (interaction score).
Take “GGCUAGAACUAGUGGAUCCCCCGGCGCCCGGCGGCUCGAGCCCGGGUAAGUGUAUAUAGUCUGCAUGCCGCCGGGCGCCAUGCCUGCAGGUCGACUCUAGAAAACAUG”: the values for the binding signal with PUM1 PUF domain R4-LHR and in the assay with PUM1 PUF domain R4-PWA were 4.01 log2 enrichment (interaction score) and 5.17 log2 enrichment (interaction score), respectively.
Turning to “GGCUAGAACUAGUGGAUCCCCCGGCGCCCGGCGGCUCGAGCCCGGGUAAGUGUACAUAGUCUGCAUGCCGCCGGGCGCCAUGCCUGCAGGUCGACUCUAGAAAACAUG”, in the assay with PUM1 PUF domain R4-TRA, the binding signal was 0.18 log2 enrichment (interaction score).
As to “GGCUAGAACUAGUGGAUCCCCCGGCGCCCGGCGGCUCGAGCCCGGGUAAGUGUAAUUAGUCUGCAUGCCGCCGGGCGCCAUGCCUGCAGGUCGACUCUAGAAAACAUG”, the binding signal with PUM1 PUF domain R3-LWM is 4.35 log2 enrichment (interaction score).
